# High-throughput results deposited in PubChem by Broad Institute.
# Hits are enriched below; roughly 6.7% of the tested compounds scored in any of these assays.
# C diff HTS – C. difficile growth inhibition | Clostridium difficile clinical isolate growth, OD600, 24 h; active compounds read low | growth activity, negative = inhibition, % at 16 µg/mL (by protocol) | 86,000 compounds, 0.25% hits | AID 1259249;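 active = mean growth activity at or below -80% and every replicate also at or below -80%; inconclusive = mean at or below -80% but some replicate above -80%; inactive = mean growth activity above -80%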
# Pf Dd2 inh – P. falciparum Dd2 growth inhibition | 94,000 compounds, 2.3% hits | SYBR Green, 72 h; active compounds read low | AID 1159554 | activity change, % at 10 µM; in the data active = activity change below about -80%; inconclusive = no clear call, values can overlap the other calls
# T cruzi growth-1 – blocks T. cruzi growth in NIH3T3 culture; inhibition, % at 8.34 µM; T. cruzi beta-gal in NIH3T3, GalScreen luminescence, 90 h; 77,000 compounds, 5.9% hits;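 active = mean inhibition above about 93%, with at least 55% of replicates each passing it, limit read from the data, passing the limit was not always enough; inconclusive = only one of those two conditions holds; inactive = neither condition holds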
# T cruzi growth-2 – blocks T. cruzi growth in NIH3T3 host cells. AID 651739. inhibition, % at 8.35 µM. 5,600 compounds, 72% hits. shares compounds with T cruzi growth-1. T. cruzi beta-gal in NIH3T3, GalScreen luminescence, 90 h;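 active = mean replicate inhibition above about 95% and at least 55% of replicates individually reaching it, limit read from the data; inconclusive = only one of the two criteria is met; inactive = neither criterion is met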
# T cruzi growth-3 – blocks T. cruzi growth in NIH3T3 host cells; T. cruzi beta-gal in NIH3T3, GalScreen luminescence, 90 h; shares compounds with T cruzi growth-1; 5,600 compounds, 21% hits; AID 651740; inhibition, % at 2.09 µM;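 active = mean inhibition above about 95%, with at least 55% of replicates also reaching it, limit read from the data; inconclusive = meets just one of the two conditions; inactive = meets neither condition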
# 3T3 cytotox – NIH/3T3 (mouse) viability loss; shares compounds with T cruzi growth-1; NIH/3T3 viability, CellTiter-Glo ATP luminescence, 90 h; cytotoxicity (signal decrease), % at 8.35 µM; 5,600 compounds, 14% hits; AID 651742;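 active = mean signal decrease across replicates above about 35% based on untreated-well scatter, with enough replicates individually passing, limit read from the data; inconclusive = no rule stated though some were filed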
# 3T3 cytotox 2 – kills mouse NIH/3T3 fibroblasts; shares compounds with T cruzi growth-1; inhibition, % at 24.9 µM; NIH/3T3 viability, CellTiter-Glo ATP luminescence, 90 h; 5,600 compounds, 56% hits;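 active = mean loss of cell viability signal at or above a set limit, and enough replicates individually reaching it; inconclusive = meets only the mean limit or only the replicate share; inactive = meets neither condition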
# Hits are given with their value; . = inactive; ? = inconclusive; / = not tested or not shown.
SMILES,C diff HTS,Pf Dd2 inh,T cruzi growth-1,T cruzi growth-2,T cruzi growth-3,3T3 cytotox,3T3 cytotox 2
O=C(C[C@@H]1C[C@H]2c3cc(NS(=O)(=O)c4ccc(F)cc4)ccc3O[C@H]2[C@H](CO)O1)NCc1ccccc1F,.,.,.,/,/,/,/
CCC(=O)N1CCCCN2[C@H](CO)[C@H](c3ccc(-c4ccc(F)cc4)cc3)[C@H]2C1,.,.,.,/,/,/,/
CCCNC(=O)Nc1ccc2c(c1)C(=O)N(C)[C@H]1CC[C@H](CC(=O)Nc3ccccc3C)O[C@@H]1CO2,.,.,.,/,/,/,/
CN1C(=O)c2cc(NS(=O)(=O)c3cccc(F)c3)ccc2OC[C@@H]2O[C@H](CC(=O)NCCN3CCCCC3)CC[C@@H]21,/,.,97,.,.,.,.
C[C@H]1CN([C@@H](C)CO)S(=O)(=O)c2ccc(C#Cc3ccccc3)cc2O[C@H]1CN(C)C(=O)c1ccccn1,.,.,.,/,/,/,/
COc1ccc(NC(=O)Nc2ccc3c(c2)C(=O)N([C@H](C)CO)C[C@H](C)[C@@H](CN(C)S(=O)(=O)c2ccc(Cl)cc2)OCCCC[C@H](C)O3)cc1,.,.,115,104,.,.,.
CC(C)OC(=O)N(C)C[C@@H]1OCc2ccccc2-c2ccccc2C(=O)N([C@@H](C)CO)C[C@H]1C,.,.,.,/,/,/,/
Cc1ccc(S(=O)(=O)Nc2ccc3c(c2)C(=O)N([C@H](C)CO)C[C@H](C)[C@@H](CN(C)S(=O)(=O)c2ccc(Cl)cc2)OCCCC[C@@H](C)O3)cc1,.,.,108.1,105.7,.,.,44.7
C[C@H](CO)N1C[C@H](C)[C@H](CN(C)S(=O)(=O)c2ccc(Cl)cc2)OCCCC[C@H](C)Oc2ccc(NC(=O)Nc3cccc4ccccc34)cc2C1=O,.,.,98,111,102,.,?
O=S(=O)(NC[C@@H]1CC[C@@H]2[C@@H](CN2CC(c2ccccc2)c2ccccc2)O1)c1ccccc1F,/,.,/,/,/,/,/
O=C(C1CCOCC1)N1[C@H](CO)[C@@H](c2ccccc2)C12CN(Cc1cccnc1)C2,.,.,/,/,/,/,/
CN1c2ccc(C3=CCCCC3)cc2[C@H]2[C@H](CCN2C(=O)C2CCC2)[C@@H]1CO,.,.,/,/,/,/,/
COc1ccc(NC(=O)Nc2ccc3c(c2)C(=O)N([C@@H](C)CO)C[C@H](C)[C@H](CN(C)C(=O)NC(C)C)OCCCC[C@@H](C)O3)cc1,.,.,/,/,/,/,/
C[C@H]1CN([C@@H](C)CO)C(=O)c2cccc(NS(=O)(=O)c3ccc(F)cc3)c2O[C@@H]1CN(C)S(=O)(=O)c1ccccc1,.,.,.,/,/,/,/
C[C@@H]1CCCCO[C@H](CN(C)S(=O)(=O)c2cccs2)[C@H](C)CN([C@H](C)CO)C(=O)c2cc(NS(=O)(=O)c3ccc(Cl)cc3)ccc2O1,.,-87,99,102,114,.,.
COc1ccccc1C#Cc1ccc([C@@H]2[C@H]3CN(S(C)(=O)=O)CCCCN3[C@H]2CO)cc1,.,.,.,/,/,/,/
COc1cccc(S(=O)(=O)N(C)C[C@@H]2Oc3ncc(C#Cc4ccc(C(F)(F)F)cc4)cc3C(=O)N([C@H](C)CO)C[C@@H]2C)c1,.,.,103.4,96.1,113.1,.,30.7
C[C@H](CO)N1C[C@H](C)[C@@H](CN(C)Cc2cncnc2)Oc2ncc(C#Cc3ccccn3)cc2C1=O,.,.,?,102.5,.,.,.
COc1ccccc1S(=O)(=O)N(C)C[C@H]1Oc2cc(C#CCC(C)C)ccc2S(=O)(=O)N([C@@H](C)CO)C[C@H]1C,.,.,113.2,95.2,108.0,.,80.6
C/C=C/c1cnc2c(c1)C(=O)N([C@@H](C)CO)C[C@@H](C)[C@@H](CN(C)S(=O)(=O)c1cn(C)cn1)O2,.,.,/,/,/,/,/
COc1ccc(CN(C)C[C@@H]2Oc3ccc(NC(=O)Cc4cn(C)c5ccccc45)cc3C(=O)N([C@@H](C)CO)C[C@H]2C)cc1,.,.,.,/,/,/,/
COc1ccc(NC(=O)Nc2ccc3c(c2)C(=O)N([C@@H](C)CO)C[C@H](C)[C@@H](CN(C)S(=O)(=O)c2c(C)noc2C)OCCCC[C@H](C)O3)cc1,.,-83,107,102,.,.,.
COc1ccc(S(=O)(=O)N2CCCCN3[C@H](C2)[C@@H](c2ccc(C#CC4CC4)cc2)[C@@H]3CO)cc1,.,.,107,100,108,38,77
COc1ccc([Si](C)(C)[C@H]2[C@H](CCn3cc([C@H](O)c4ccccc4)nn3)O[C@@]3(C(=O)N(Cc4cccc(N5CCOC5=O)c4)c4ccccc43)[C@@H]2C)cc1,.,/,/,/,/,/,/
C[C@@H]1CCCCO[C@@H](CN(C)CC2CCCCC2)[C@@H](C)CN([C@@H](C)CO)C(=O)c2cc(NC(=O)c3ccccc3)ccc2O1,.,.,.,/,/,/,/
SMILES,C diff HTS,Pf Dd2 inh,T cruzi growth-1,T cruzi growth-2,T cruzi growth-3,3T3 cytotox,3T3 cytotox 2
C[C@@H]1CN([C@@H](C)CO)C(=O)Cc2cc(NS(=O)(=O)c3ccc(F)cc3)ccc2O[C@H]1CN(C)S(=O)(=O)c1cn(C)cn1,.,.,.,/,/,/,/
C[C@@H]1CN([C@H](C)CO)C(=O)c2cccc(N(C)C)c2O[C@H]1CN(C)Cc1ccc(Cl)c(Cl)c1,.,.,.,/,/,/,/
N#C[C@@H]1[C@H](c2ccc(-c3cncnc3)cc2)[C@H](CO)N1C(=O)C1CCC1,.,.,100.9,.,.,.,.
COc1ccc(NC(=O)N(C)C[C@@H]2OCc3ccccc3-c3c(n(C)c4ccccc34)C(=O)N([C@@H](C)CO)C[C@@H]2C)cc1,/,.,.,/,/,/,/
COCCNC(=O)[C@@H]1[C@@H](CO)[C@@H]2Cn3c(ccc(-c4ccc(F)cc4)c3=O)[C@H]1N2C(=O)NC(C)C,.,.,.,/,/,/,/
C[C@@H]1CN([C@H](C)CO)C(=O)c2cccc(NC(=O)C3CCOCC3)c2O[C@@H]1CN(C)C(=O)Nc1ccc2c(c1)OCO2,.,.,.,/,/,/,/
C[C@@H]1CN([C@H](C)CO)C(=O)c2cccc(NS(=O)(=O)c3cccs3)c2O[C@H]1CN(C)S(=O)(=O)c1ccccc1,/,.,.,/,/,/,/
C[C@@H]1CN([C@@H](C)CO)C(=O)c2cc(C3=CCCCC3)cnc2O[C@H]1CN(C)C(=O)CN1CCOCC1,.,.,/,/,/,/,/
C[C@@H]1CN([C@@H](C)CO)C(=O)c2cc(NS(=O)(=O)c3ccc(F)cc3)ccc2O[C@@H]1CN(C)Cc1ccncc1,.,.,.,/,/,/,/
CS(=O)(=O)N1[C@@H]2Cn3c(ccc(C4=CCCCC4)c3=O)[C@H]1[C@@H](C(=O)N1CCCCC1)[C@@H]2CO,.,.,.,/,/,/,/
CN1c2ccc(Br)cc2[C@H]2[C@H](CCN2C(=O)Cc2cccnc2)[C@@H]1CO,.,.,.,/,/,/,/
C[C@H](CO)N1C[C@H](C)[C@H](CN(C)Cc2ccc(C(=O)Nc3ccccc3N)cc2)Oc2ccc(N(C)C)cc2CC1=O,.,.,.,/,/,/,/
COc1cccc(S(=O)(=O)Nc2ccc3c(c2)OC[C@@H](C)N(Cc2cc(F)ccc2F)C[C@@H](C)[C@H](OC)CN(C)C3=O)c1,/,.,102,107,.,.,.
